This note sets out measurements from PubChem BioAssay (NCATS).

“And” between values parts separate entries of the source, which are not always exact repeats. Equal entries are not always repeated. Results filed as inconclusive are left out. The source made the active and inactive calls. Calls follow the shape of the dose curve; as a rule, active = well fitted cell-killing curve with a large enough effect; inconclusive = small, poorly fitted or top-dose-only effect, or effect the other way; inactive = no such curve, though single readings can be large or run the other way.
Potency is read from the fitted curve at half-maximal effect.

The test in a line: Viability qHTS for spleen associated tyrosine kinase inhibitor (SYKi) drug resistant MV4-11 cells (AID 1963824). Also: nearly all actives have a fitted effect of over 35% in size. As to conditions: SYKi-resistant MV4-11 viability, CellTiter-Glo, 72 h; series mostly up to 45 µM. A digest of the protocol: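 SYK inhibitor-resistant MV4-11 AML cells, 500 per well, added to predispensed compounds and incubated 72 hr at 37 C, 5% CO2. Viability measured by CellTiter-Glo luminescence after 10 min at room temperature.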
For `CNC(=O)c1ccccc1Sc1ccc2c(/C=C/c3ccccn3)n[nH]c2c1`, the Potency was 8.41 µM (active) and 1.3 µM (active) and 3.32 µM (active). Take `Cc1ccn(-c2cc(Cl)ccc2[C@@H](Oc2cc(-c3ccc(C[C@H](N)C(=O)O)cc3)nc(N)n2)C(F)(F)F)n1`: the Potency is 20.6 µM (active). With `CCCCCCCCCCCCOCCOCCOCCOCCOCCOCCOCCOCCOCCO`, the Potency is 5.96 µM (active). Same read-out and setting: then `C[C@@H]1C[C@H]2[C@@H]3CCC4=CC(=O)C=C[C@]4(C)[C@@]3(F)[C@@H](O)C[C@]2(C)[C@@]1(O)C(=O)COP(=O)(O)O`, with “inactive”. Same read-out and setting: with `CCOC(=O)c1sc(NC(=O)[C@H](C(C)C)n2c(=O)[nH]c3ccccc3c2=O)nc1C` the figure was 16.4 µM (active); with `CC/C=C\C(O)C(O)C1=C(C)C(=O)C2(O1)C(=O)NC(OC)(C(=O)c1ccccc1)C2O` (stereo not given), “inactive”; with `COc1c2c(c(C)c3c1C(=O)OC3)OC1(C)CC(O)C34OC(OC)(OC3(C)C)C(O)CC4(C)C1C2` (stereo not given), “inactive”. On the same count and under the same terms, then `C=C(C(=O)O)[C@@H]1CC[C@@]2(C)CCC[C@@](C)(O)[C@@H]2C1`, with “inactive”; and `CCC[C@@H]1O[C@@H]2C[C@H]3[C@@H]4CCC5=CC(=O)C=C[C@]5(C)[C@H]4[C@@H](O)C[C@]3(C)[C@]2(C(=O)CO)O1`, with 8.2 µM (active); and `Cn1cc(C2=C(c3cn(CCCSC(=N)N)c4ccccc34)C(=O)NC2=O)c2ccccc21`, with 0.411 µM (active).

For `CC(C)(C)c1ccc(C(=O)Nc2cc(Cl)c(Br)cc2C(=O)O)cc1`, the Potency was 16.4 µM (active). On to `Cc1[nH]c(/C=C2\C(=O)Nc3cc(-c4ccccc4)ccc32)c(C)c1CCC(=O)O`, for which the Potency is 10.3 µM (active).

As for `COC(=O)[C@]1(Cc2ccc(O)c(CC=C(C)C)c2)OC(=O)C(O)=C1c1ccc(O)cc1`, the Potency is 8.93 µM (active). With `CCOC(=O)CCN(C(=O)c1ccc2c(c1)nc(CNc1ccc(C(=N)N)cc1)n2C)c1ccccn1`, the Potency entry was “inactive”. With `Nc1nc2cc(-c3ccc4ncc(C(=O)N5CCOCC5)n4c3)ccc2o1`, the Potency was 10.5 µM (active). On the same count and under the same terms, then `COCC1OC(n2cnc3c(=O)[nH]cnc32)C(O)C1O` (stereo not given), with “inactive”; and `CC(=O)OC1CC2C3(C)CCC(OC(=O)CC(=O)O)C(C)(C)C3CCC2(C)C2(C)CCC(C3(C)CCC(=O)O3)C12` (stereo not given), with 6.32 µM (active). With `CCNc1nc2c(ncn2[C@H]2C[C@H](O)[C@@H](CO)O2)c(=O)[nH]1`, the Potency entry is “inactive”. The same measure, in the same setting: then `CC(CCC1(O)OC2CC3C4CC=C5CC(O[C@@H]6O[C@H](CO)[C@@H](O[C@@H]7O[C@@H](C)[C@H](O)[C@@H](O)[C@H]7O)[C@H](O)[C@H]6O[C@@H]6O[C@@H](C)[C@H](O)[C@@H](O)[C@H]6O)CCC5(C)C4CCC3(C)C2C1C)CO[C@@H]1O[C@H](CO)[C@@H](O)[C@H](O)[C@H]1O` (stereo not given in full), with 3.48 µM (active); and `Cc1nc2cc(C(=O)NCc3ccccn3)nn2c(C)c1Cc1cccc(Cl)c1`, with 20.6 µM (active); and `Cn1cc(S(=O)(=O)c2ccc(Cl)cc2)c2cccc(N3CCNCC3)c21`, with 13 µM (active). The same measure, in the same setting: with `CC1(C)CC(=O)C2=C(C1)NC(=S)NC2c1cccc(O)c1` (stereo not given) the figure was 0.58 µM (active); with `Cc1onc(-c2c(F)cccc2Cl)c1C(=O)N[C@@H]1C(=O)N2[C@@H]1SC(C)(C)[C@@H]2C(=O)O`, 13 µM (active). `CC(C)n1cnc2c(-c3cnc(N)nc3)nc(N3CCOCC3)nc21`: the Potency was 3.17 µM (active). Still for that read-out and setting: with `Cc1ccc([C@@H]2CC=C(C(=O)O)[C@H](c3ccc(C(C)(C)C)cc3)N2S(=O)(=O)c2ccc(C)cc2)cc1` the figure was 16.4 µM (active). In the case of `C/C=C(\C)C(=O)OC[C@H]1O[C@H](O[C@H]2O[C@H](CO)[C@@H](OC(=O)/C(C)=C/C)[C@H](O)[C@H]2O[C@@H]2O[C@H](CO)[C@@H](O)[C@H](O)[C@H]2O)[C@H](O[C@@H]2O[C@H](CO)[C@@H](O)[C@H](O)[C@H]2O)[C@@H](O)[C@@H]1O`, the viability, % of control is 92.1% [at 9.25 µM] (inactive). Turning to `CCC(C)C(=O)O[C@H]1CCC=C2C=C[C@H](C)[C@H](CC[C@@H](O)C[C@@H](O)CC(=O)O)[C@H]21` (stereo not given in full), the Potency was 10 µM (active). Same read-out and setting: with `C=CC(C)(/C=C/c1ccc(O)cc1)CCC=C(C)C` (stereo not given) the figure was 23.1 µM (active); with `COc1ccc(Oc2c(Cl)cnn(C3c4ccccc4-c4ccccc43)c2=O)cc1`, 14.6 µM (active). Still for that read-out and setting: with `C[C@@H]1O[C@@H](O[C@H]2[C@H](OC(=O)[C@]34CCC(C)(C)C[C@H]3C3=CCC5[C@@]6(C)C[C@H](O)[C@H](O[C@@H]7O[C@H](CO)[C@@H](O)[C@H](O)[C@H]7O)[C@](CO)(C(=O)O)C6CC[C@@]5(C)[C@]3(C)C[C@H]4O)OC[C@H](O)[C@@H]2O)[C@H](O)[C@H](O)[C@H]1O[C@@H]1OC[C@@H](O)[C@H](O[C@@H]2OC[C@](O)(CO)[C@H]2O)[C@H]1O` (stereo not given in full) the figure was 0.776 µM (active); with `C[C@]12CC/C(=N\OCC(=O)O)C=C1CC[C@@H]1[C@@H]2[C@@H](O)C[C@@]2(C)[C@H]1CC[C@]2(O)C(=O)CO`, “inactive”. For `CC1=CC(=O)CC(C)(C)C1CCC(C)O[C@@H]1O[C@H](CO[C@@H]2OC[C@@H](O)[C@H](O)[C@H]2O)[C@@H](O)[C@H](O)[C@H]1O` (stereo not given in full), the Potency entry was “inactive”. Same read-out and setting: then `COc1ccc(S(=O)(=O)Nc2c(C)cc(C)cc2C)cc1`, with 20.6 µM (active). Same read-out and setting: then `COc1cc(CN(CCN)C(=O)c2cccs2)ccc1OCc1ccccc1`, with 16.4 µM (active); and `C[C@@H]1C(=O)O[C@H]2[C@H]1CC[C@@]1(C)C(=O)C=C[C@@](C)(O)[C@H]21`, with “inactive”; and `CC(C)(C)c1ccc(S(=O)(=O)Nc2ccc(Cl)cc2C(=O)c2cc[n+]([O-])cc2)cc1`, with 20.6 µM (active).

`CC(=O)N1CCN(NC(=O)c2ccc(F)cc2)CC1`: the Potency entry is “inactive”.

Regarding `COc1cc(NC(=O)Nc2cccc(CNC(=O)O[C@H]3CCOC3)c2)ccc1-c1cnco1`, the Potency is 0.82 µM (active). For `CC1=C(C)C(=O)OC(C(C)C2C(O)CC3C4C5OC5C5(O)CC(OC6OC(CO)C(OC7OC(C)C(O)C(O)C7O)C(O)C6O)CC(O)C5(C)C4CCC32C)C1` (stereo not given), the Potency result is “inactive”.

Consider `OC[C@@]1(O)CO[C@H](OC[C@H]2O[C@@H](OC(CCCCc3ccc(O)cc3)CCc3ccc(O)cc3)[C@H](O)[C@@H](O)[C@@H]2O)[C@@H]1O` (stereo not given in full), for which the Potency entry is “inactive”.
